# Columns and labels:
# [1] = target: Sphingosine kinase 1 (Homo sapiens) (UniProt Q9NYA1); conditions: at 1 µM;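 note: mean SPHK1 inhibition value reported from the GSK PKIS kinase panel screen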
# [2] = target: T1, Sphingosine kinase 2 (Homo sapiens) (UniProt Q9NRA0); conditions: at 0.1 µM
# T1 sequence (whole entry): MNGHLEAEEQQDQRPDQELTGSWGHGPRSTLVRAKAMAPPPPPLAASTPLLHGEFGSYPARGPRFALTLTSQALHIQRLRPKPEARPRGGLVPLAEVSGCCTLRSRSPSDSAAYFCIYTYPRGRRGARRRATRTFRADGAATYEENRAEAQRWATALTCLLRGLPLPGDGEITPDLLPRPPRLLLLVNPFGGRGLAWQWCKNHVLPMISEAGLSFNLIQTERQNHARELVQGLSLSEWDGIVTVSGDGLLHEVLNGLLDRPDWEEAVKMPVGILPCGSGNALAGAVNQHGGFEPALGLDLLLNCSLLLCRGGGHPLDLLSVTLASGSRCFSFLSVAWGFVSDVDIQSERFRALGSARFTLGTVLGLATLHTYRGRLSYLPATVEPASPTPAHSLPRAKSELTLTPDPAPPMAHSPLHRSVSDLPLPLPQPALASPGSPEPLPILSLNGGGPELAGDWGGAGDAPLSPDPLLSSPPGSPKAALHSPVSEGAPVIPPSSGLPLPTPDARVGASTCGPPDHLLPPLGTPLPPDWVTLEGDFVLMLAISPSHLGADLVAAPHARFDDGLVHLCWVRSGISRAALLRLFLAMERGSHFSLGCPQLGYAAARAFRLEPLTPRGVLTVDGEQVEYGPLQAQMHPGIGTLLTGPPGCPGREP
# [3] = target: T1, Sphingosine kinase 2 (Homo sapiens); conditions: at 1 µM
# [4] = target: Casein kinase II subunit alpha (Homo sapiens) (UniProt P68400); conditions: at 0.1 µM
# Sequence of Casein kinase II subunit alpha (Homo sapiens) (P68400 whole entry, looked up): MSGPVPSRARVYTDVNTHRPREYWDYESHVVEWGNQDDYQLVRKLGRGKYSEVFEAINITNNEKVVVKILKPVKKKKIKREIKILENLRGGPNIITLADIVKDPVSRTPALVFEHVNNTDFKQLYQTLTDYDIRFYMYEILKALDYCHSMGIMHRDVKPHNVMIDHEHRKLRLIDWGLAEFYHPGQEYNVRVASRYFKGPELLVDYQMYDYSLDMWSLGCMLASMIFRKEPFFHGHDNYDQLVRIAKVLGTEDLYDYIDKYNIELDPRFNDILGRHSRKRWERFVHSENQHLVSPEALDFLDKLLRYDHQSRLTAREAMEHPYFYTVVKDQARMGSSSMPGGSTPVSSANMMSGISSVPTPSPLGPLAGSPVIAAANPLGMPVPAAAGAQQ
# [5] = target: Casein kinase II subunit alpha (Homo sapiens) (UniProt P68400); conditions: at 1 µM
# [6] = target: T2, Inhibitor of nuclear factor kappa-B kinase subunit alpha (Homo sapiens) (UniProt O15111); conditions: at 0.1 µM
# T2 sequence (whole entry): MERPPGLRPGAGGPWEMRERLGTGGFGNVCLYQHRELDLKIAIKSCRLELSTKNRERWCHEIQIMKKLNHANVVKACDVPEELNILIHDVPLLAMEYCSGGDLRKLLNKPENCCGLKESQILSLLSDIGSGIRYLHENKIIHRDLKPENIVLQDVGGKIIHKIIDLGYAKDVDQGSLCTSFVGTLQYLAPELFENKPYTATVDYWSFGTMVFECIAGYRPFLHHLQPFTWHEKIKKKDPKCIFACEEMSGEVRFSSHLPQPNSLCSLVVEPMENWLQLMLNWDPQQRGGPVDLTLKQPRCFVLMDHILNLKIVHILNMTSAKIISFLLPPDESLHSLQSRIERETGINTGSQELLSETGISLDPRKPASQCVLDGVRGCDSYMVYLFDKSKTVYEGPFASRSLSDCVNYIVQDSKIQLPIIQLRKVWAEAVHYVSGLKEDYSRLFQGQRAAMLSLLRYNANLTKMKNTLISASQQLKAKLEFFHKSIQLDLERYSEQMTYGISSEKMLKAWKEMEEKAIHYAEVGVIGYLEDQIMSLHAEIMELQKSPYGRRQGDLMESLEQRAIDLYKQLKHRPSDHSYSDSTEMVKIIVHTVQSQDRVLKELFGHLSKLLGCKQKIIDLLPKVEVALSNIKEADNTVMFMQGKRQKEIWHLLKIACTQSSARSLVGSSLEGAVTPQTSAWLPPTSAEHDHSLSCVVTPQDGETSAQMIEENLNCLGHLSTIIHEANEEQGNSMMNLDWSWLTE
# [7] = target: T2, Inhibitor of nuclear factor kappa-B kinase subunit alpha (Homo sapiens); conditions: at 1 µM
# [8] = target: T3, Inhibitor of nuclear factor kappa-B kinase subunit beta (Homo sapiens) (UniProt O14920); conditions: at 0.1 µM
# T3 sequence (whole entry): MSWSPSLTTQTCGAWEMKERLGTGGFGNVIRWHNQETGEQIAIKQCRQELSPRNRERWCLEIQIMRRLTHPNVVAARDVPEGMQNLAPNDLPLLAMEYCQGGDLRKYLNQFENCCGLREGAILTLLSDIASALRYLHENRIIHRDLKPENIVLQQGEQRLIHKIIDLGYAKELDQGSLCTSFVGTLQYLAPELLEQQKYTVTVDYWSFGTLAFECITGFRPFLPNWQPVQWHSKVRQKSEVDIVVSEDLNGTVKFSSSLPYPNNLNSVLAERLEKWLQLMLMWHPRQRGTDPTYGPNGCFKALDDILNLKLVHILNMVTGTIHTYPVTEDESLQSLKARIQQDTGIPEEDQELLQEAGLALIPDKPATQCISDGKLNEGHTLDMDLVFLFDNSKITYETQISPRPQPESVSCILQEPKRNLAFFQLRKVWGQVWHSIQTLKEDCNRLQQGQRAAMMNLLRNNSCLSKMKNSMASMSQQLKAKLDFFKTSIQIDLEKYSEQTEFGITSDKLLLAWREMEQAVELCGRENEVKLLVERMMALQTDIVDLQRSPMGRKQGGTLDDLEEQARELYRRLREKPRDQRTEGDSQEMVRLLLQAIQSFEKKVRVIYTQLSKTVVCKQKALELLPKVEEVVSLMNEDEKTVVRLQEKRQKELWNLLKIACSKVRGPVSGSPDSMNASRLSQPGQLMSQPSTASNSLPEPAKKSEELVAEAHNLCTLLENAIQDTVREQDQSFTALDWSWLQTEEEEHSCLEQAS
# [9] = target: T3, Inhibitor of nuclear factor kappa-B kinase subunit beta (Homo sapiens); conditions: at 1 µM
# [10] = target: T4, Inhibitor of nuclear factor kappa-B kinase subunit epsilon (Homo sapiens) (UniProt Q14164); conditions: at 0.1 µM
# T4 sequence (whole entry): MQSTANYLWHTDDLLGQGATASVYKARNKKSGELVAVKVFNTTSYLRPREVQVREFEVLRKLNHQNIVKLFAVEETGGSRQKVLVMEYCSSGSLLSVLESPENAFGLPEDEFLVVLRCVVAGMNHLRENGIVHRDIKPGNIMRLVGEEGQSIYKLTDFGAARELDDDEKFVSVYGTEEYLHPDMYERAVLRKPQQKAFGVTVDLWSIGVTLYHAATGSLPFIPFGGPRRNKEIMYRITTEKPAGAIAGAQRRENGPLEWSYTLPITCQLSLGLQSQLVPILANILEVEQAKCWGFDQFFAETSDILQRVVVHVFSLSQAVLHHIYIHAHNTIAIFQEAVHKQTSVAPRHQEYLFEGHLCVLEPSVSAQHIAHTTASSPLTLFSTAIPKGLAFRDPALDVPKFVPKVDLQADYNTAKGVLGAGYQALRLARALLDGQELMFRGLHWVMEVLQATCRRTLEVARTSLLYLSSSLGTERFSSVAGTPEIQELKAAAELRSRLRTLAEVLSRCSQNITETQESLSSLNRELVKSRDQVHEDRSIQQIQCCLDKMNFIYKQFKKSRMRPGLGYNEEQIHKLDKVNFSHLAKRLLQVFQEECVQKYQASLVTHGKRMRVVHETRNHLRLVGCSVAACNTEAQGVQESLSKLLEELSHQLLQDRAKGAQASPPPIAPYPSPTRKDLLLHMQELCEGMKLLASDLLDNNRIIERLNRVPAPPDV
# [11] = target: T4, Inhibitor of nuclear factor kappa-B kinase subunit epsilon (Homo sapiens); conditions: at 1 µM
# [12] = target: T5, Serine/threonine-protein kinase Nek1 (Homo sapiens) (UniProt Q96PY6); conditions: at 0.1 µM
# T5 sequence (whole entry): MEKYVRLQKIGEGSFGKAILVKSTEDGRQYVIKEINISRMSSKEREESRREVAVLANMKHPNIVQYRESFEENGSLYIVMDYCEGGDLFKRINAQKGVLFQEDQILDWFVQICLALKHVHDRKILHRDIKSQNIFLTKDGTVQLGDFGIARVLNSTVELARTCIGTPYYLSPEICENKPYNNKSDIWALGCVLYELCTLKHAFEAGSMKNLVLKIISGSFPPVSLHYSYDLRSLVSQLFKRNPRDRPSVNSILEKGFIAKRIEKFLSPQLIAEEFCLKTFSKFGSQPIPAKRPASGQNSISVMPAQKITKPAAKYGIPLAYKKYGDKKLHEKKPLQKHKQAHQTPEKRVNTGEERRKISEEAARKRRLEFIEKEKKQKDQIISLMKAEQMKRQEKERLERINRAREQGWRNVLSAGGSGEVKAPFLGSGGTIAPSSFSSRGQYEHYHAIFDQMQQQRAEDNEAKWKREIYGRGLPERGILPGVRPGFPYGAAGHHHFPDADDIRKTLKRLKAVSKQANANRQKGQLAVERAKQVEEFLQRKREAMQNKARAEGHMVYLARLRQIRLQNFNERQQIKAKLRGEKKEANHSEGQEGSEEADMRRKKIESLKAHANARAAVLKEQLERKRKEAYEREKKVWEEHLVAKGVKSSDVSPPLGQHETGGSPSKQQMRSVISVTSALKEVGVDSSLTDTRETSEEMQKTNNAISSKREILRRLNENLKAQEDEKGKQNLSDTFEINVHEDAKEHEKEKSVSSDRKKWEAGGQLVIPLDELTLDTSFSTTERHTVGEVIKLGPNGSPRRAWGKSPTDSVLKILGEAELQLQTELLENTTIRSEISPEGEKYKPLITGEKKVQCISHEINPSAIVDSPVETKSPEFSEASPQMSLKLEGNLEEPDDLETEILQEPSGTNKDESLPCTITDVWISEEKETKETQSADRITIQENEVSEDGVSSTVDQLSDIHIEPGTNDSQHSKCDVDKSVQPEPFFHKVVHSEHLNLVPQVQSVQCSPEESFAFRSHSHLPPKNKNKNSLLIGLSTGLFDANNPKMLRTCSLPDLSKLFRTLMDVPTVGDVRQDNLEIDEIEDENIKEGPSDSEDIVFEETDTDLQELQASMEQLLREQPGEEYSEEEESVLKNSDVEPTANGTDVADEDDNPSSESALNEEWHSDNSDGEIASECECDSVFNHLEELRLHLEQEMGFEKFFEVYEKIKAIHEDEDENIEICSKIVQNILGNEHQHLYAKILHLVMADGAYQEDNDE
# [13] = target: T5, Serine/threonine-protein kinase Nek1 (Homo sapiens); conditions: at 1 µM
# [14] = target: T6, Serine/threonine-protein kinase Nek2 (Homo sapiens) (UniProt P51955); conditions: at 0.1 µM
# T6 sequence (whole entry): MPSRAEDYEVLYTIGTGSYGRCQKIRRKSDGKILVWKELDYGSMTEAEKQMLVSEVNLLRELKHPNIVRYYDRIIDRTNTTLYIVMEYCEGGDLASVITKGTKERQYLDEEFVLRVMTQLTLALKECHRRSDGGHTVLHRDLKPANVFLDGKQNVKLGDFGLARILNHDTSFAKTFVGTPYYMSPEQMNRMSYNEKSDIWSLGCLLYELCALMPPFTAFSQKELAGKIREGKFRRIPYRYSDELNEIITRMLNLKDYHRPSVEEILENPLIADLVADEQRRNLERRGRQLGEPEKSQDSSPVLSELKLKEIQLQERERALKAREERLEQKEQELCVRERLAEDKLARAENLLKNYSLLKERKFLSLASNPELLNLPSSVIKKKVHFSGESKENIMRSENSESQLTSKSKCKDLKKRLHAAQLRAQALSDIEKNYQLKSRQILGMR
# [15] = target: T6, Serine/threonine-protein kinase Nek2 (Homo sapiens); conditions: at 1 µM
# [16] = target: Serine/threonine-protein kinase Nek6 (Homo sapiens) (UniProt Q9HC98); conditions: at 0.1 µM
# Sequence of Serine/threonine-protein kinase Nek6 (Homo sapiens) (Q9HC98 whole entry): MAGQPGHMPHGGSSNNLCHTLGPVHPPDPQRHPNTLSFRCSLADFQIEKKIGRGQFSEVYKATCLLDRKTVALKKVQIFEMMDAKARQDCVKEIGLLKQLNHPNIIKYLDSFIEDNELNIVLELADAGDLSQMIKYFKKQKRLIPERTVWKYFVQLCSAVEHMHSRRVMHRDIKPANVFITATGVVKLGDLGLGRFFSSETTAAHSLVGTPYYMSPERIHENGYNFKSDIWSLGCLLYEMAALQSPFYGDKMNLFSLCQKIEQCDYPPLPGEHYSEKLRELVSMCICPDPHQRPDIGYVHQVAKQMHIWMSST
# [17] = target: Serine/threonine-protein kinase Nek6 (Homo sapiens) (UniProt Q9HC98); conditions: at 1 µM
# [18] = target: Serine/threonine-protein kinase Nek7 (Homo sapiens) (UniProt Q8TDX7); conditions: at 0.1 µM
# Sequence of Serine/threonine-protein kinase Nek7 (Homo sapiens) (Q8TDX7 whole entry, looked up): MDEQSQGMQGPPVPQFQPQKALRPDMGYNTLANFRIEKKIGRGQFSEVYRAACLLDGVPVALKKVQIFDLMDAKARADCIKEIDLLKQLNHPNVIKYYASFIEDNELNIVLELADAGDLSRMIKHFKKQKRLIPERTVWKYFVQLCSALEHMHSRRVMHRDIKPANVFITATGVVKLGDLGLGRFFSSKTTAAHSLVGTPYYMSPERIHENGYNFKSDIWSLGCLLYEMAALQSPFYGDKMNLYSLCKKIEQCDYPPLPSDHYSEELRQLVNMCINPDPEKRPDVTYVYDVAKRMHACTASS
# [19] = target: Serine/threonine-protein kinase Nek7 (Homo sapiens) (UniProt Q8TDX7); conditions: at 1 µM
# [20] = target: T7, Serine/threonine-protein kinase Nek9 (Homo sapiens) (UniProt Q8TD19); conditions: at 0.1 µM;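 note: reported value is the mean percent inhibition of NEK9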
# T7 sequence (whole entry): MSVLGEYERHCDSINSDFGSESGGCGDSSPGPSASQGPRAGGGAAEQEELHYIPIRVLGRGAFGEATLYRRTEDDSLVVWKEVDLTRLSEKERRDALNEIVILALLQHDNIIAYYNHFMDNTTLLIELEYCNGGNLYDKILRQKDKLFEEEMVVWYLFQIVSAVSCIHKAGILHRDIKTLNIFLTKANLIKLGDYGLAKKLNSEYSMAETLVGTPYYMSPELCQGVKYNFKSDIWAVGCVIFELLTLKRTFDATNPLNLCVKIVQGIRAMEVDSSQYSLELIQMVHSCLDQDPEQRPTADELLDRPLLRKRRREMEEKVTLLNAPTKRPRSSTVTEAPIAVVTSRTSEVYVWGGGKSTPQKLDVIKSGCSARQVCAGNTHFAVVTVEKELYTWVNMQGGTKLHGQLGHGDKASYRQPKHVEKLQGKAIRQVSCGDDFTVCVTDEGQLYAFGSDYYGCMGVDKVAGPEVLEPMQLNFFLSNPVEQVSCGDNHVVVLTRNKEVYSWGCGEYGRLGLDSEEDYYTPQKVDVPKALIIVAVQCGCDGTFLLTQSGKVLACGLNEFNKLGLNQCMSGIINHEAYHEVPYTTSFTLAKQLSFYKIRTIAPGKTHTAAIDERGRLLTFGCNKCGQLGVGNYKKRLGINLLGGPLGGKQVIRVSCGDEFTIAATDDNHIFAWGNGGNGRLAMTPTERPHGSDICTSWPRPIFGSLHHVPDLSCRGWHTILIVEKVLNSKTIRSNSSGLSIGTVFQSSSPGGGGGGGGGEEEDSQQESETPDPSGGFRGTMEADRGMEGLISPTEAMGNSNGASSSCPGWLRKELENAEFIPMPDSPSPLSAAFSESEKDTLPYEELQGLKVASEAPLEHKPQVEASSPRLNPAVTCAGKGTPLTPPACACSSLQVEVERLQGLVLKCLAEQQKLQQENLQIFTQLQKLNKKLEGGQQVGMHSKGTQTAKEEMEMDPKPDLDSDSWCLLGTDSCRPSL
# Sequence of Sphingosine kinase 1 (Homo sapiens) (Q9NYA1 whole entry): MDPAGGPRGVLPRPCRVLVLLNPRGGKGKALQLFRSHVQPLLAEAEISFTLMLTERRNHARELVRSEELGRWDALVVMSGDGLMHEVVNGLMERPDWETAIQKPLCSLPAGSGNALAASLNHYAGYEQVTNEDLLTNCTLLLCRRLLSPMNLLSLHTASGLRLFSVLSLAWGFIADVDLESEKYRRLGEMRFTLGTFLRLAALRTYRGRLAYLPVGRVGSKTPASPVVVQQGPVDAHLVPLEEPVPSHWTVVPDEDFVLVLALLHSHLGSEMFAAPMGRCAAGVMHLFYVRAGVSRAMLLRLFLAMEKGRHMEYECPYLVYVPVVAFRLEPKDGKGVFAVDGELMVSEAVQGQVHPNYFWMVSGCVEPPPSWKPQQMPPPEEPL
smiles,measurement,setting,value
CCc1ccc(Oc2nccc(-c3c(-c4ccc(F)cc4)ncn3C3CCNCC3)n2)cc1,inhibition,[1],11.5%
same,inhibition,[2],1.25%
same,inhibition,[3],0.72%
same,inhibition,[4],3.17%
same,inhibition,[5],4.14%
same,inhibition,[6],-3.32%
same,inhibition,[7],-1.04%
same,inhibition,[8],3.54%
same,inhibition,[9],4.07%
same,inhibition,[10],8.2%
same,inhibition,[11],6.86%
same,inhibition,[12],2.27%
same,inhibition,[13],1.69%
same,inhibition,[14],4.75%
same,inhibition,[15],2.36%
same,inhibition,[16],2.41%
same,inhibition,[17],0.8%
same,inhibition,[18],2.65%
same,inhibition,[19],5.98%
same,inhibition,[20],-0.95%

# — ChEMBL document CHEMBL1961873, “Compounds: GSK PKIS; Assays: Nanosyn kinase panel” (2012)
